According to PubChem BioAssay (NCI):
About 79,000 compounds went through this panel and 15% of them were active in at least one assay; those are over-represented in the sample as a whole. A number with no mark means an inactive call. The source made the active and inactive calls. No stated cut-off is given here; in the data, active means growth inhibition above about 70%; inactive means the rest.

How the values were obtained:
[1] = NCI Yeast Anticancer Drug Screen. Data for the rad50 strain (AID 155);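 further: 0% = growth of vehicle-only cultures of the same strain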; conditions: S. cerevisiae rad50 strain growth inhibition, hits give high values
Summary of the method: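 Relative growth inhibition (compound vs vehicle) was measured in yeast with a defined repair-gene alteration.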

[2] = NCI Yeast Anticancer Drug Screen. Data for the mec2-1 strain (AID 157); conditions: S. cerevisiae mec2-1 strain, hits give high values
Summary of the method: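 Strain: mec2-1 (DNA repair/cell cycle alteration). Compound exposure, then growth measured; inhibition expressed relative to vehicle.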

[3] = NCI Yeast Anticancer Drug Screen. Data for the sgs1 mgt1 strain (AID 161);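 further: 0% = growth of cultures given vehicle only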; conditions: S. cerevisiae sgs1 mgt1 strain, hits give high values
Summary of the method: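 Inhibition of yeast growth, normalised to vehicle-treated controls, is reported for a strain bearing genetic alterations in DNA damage repair.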

[4] = NCI Yeast Anticancer Drug Screen. Data for the cln2 rad14 strain (AID 165);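 further: 0% = growth equal to vehicle treated cultures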; conditions: S. cerevisiae cln2 rad14 strain, hits give high values
Summary of the method: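 Compounds are applied to the cln2 rad14 yeast strain, and growth is then compared with that of vehicle-treated cultures to give inhibition.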

[5] = NCI Yeast Anticancer Drug Screen. Data for the bub3 strain (AID 167); conditions: S. cerevisiae bub3 mutant strain, hits give high values
Summary of the method: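 Screening used yeast with an engineered genetic alteration affecting cell cycle control. Compound-exposed cultures were compared with vehicle cultures, and reduced growth was taken as inhibition.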

[6] = NCI Yeast Anticancer Drug Screen. Data for the mlh1 rad18 strain (AID 175); conditions: S. cerevisiae mlh1 rad18 strain growth inhibition, hits give high values
Summary of the method: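 Read-out is yeast growth inhibition, calculated against vehicle-only controls. The compound was applied to a strain engineered with DNA damage repair alterations.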

[7] = at 5.0 µM (retest, dose inferred, filed as 0.5)
[8] = at 50.0 µM (retest, dose inferred, filed as 5.0)

SMILES	growth inhibition [1, 7] [%]	growth inhibition [1, 8]	growth inhibition ([1]; at 50.0 µM)	growth inhibition [2, 7] [%]	growth inhibition [2, 8]	growth inhibition ([2]; at 50.0 µM)	growth inhibition [3, 7] [%]	growth inhibition [3, 8]	growth inhibition ([3]; at 50.0 µM)	growth inhibition [4, 7] [%]	growth inhibition [4, 8]	growth inhibition ([4]; at 50.0 µM)	growth inhibition [5, 7] [%]	growth inhibition [5, 8]	growth inhibition ([5]; at 50.0 µM)	growth inhibition [6, 7] [%]	growth inhibition [6, 8]	growth inhibition ([6]; at 50.0 µM)
CN(Cc1cc(Br)cc(Br)c1O)Cc1c[nH]c2ccccc12	-1	8%	68.1%	12	31%	31.1%	0	14%	86.4% (active)	-2	0%	62.2%	-4	-1%	40.9%	36	48%	74.5% (active)
Nc1ccc2nnnn2c1	0	72% (active)	24.5%	-2	19%	38%	9	76% (active)	46.8%	3	27%	31.2%	10	78% (active)	5.8%	14	91% (active)	70.5% (active)
O=C(O)c1ccccc1/C=N/O	1	-4%	1.5%	2	-2%	-4.2%	0	-2%	3%	-2	1%	93% (active)	0	-1%	4.4%	0	-3%	6.7%
C1=c2ccccc2=C2C(=C(c3ccccc3)C(c3ccccc3)=NN2c2ccccc2)S1	-25	-9%	-14.2%	0	-17%	-18.6%	-13	-22%	-18.8%	-22	-13%	5.9%	-4	2%	-5.35%	-1	-32%	-2.55%
CSc1cc(-c2cc3ccccc3o2)oc(=O)c1C#N	6	-8%	-1.6%	-1	-10%	-6.6%	3	-11%	-24.4%	-9	-6%	-4.5%	-5	-8%	40.1%	-4	-11%	-23.9%
CC(C)(C)OC(=O)NCCNC(=O)CN(CC(=O)O)C1CCCCC1N(CC(=O)O)CC(=O)O (configuration not stated)	-16	59%	50.4%	-7	52%	62.3%	1	46%	61.6%	-21	46%	15.9%	0	75% (active)	66.2%	-10	66%	74.5% (active)
COc1ccc(Cc2c3ccccc3cc[n+]2C)cc1Oc1ccc(Cc2c3ccccc3cc[n+]2C)cc1	2	87% (active)	51.5%	-1	92% (active)	43.8%	2	93% (active)	76.5% (active)	-14	84% (active)	-26.7%	-2	96% (active)	40.9%	-2	96% (active)	85.9% (active)
Cc1csc(N)[n+]1CCC(=O)[O-]	-1	-3%	-3.95%	-1	-2%	-23.1%	-1	-2%	-2.8%	-3	3%	31.5%	-1	1%	-14.6%	0	-3%	-24.5%
CC(C)(C)C(OC(=O)Nc1ccccc1)C(C)(C)C	-1	29%	-0.7%	-18	-5%	-2.2%	4	8%	-9.55%	9	16%	-61.5%	-1	37%	5.1%	9	36%	6.25%
Nc1ccccc1N=Nc1c(S(=O)(=O)O)cc2cc(S(=O)(=O)O)cc(O)c2c1O	17	23%	-24%	3	5%	-10.9%	-3	11%	-27.6%	34	-10%	27.9%	17	12%	-33.5%	5	7%	-33.9%
CCCCCCCCCCCC(=O)N(CCCCCCCCC)CC(O)C(O)C(OC1OC(CO)C(O)C(O)C1O)C(O)CO (configuration not stated)	0	97% (active)	82.5% (active)	-2	95% (active)	85% (active)	-36	96% (active)	85.7% (active)	-17	91% (active)	66.5%	6	96% (active)	86.3% (active)	1	97% (active)	62%
c1cc(SSc2ccncc2)ccn1	47	100% (active)	51.1%	50	100% (active)	85.5% (active)	55	100% (active)	56.8%	34	97% (active)	42%	45	69%	92.6% (active)	65	100% (active)	82.1% (active)
CCCCCCCC(=O)N1CCCCC1CC (configuration not stated)	-142	14%	72.1% (active)	-49	-30%	25.6%	-63	24%	73% (active)	-53	-68%	-6.15%	-53	17%	-9.4%	-118	-64%	24.2%
CC(=O)c1cccc(NC2C(N)C(NC(=O)N(C)C)(C(C)O)C(C)(O)C2(O)COC(=O)c2c(C)cccc2O)c1 (configuration not stated)	42	96% (active)	93% (active)	17	98% (active)	94.5% (active)	44	97% (active)	94.6% (active)	21	96% (active)	92% (active)	36	98% (active)	93.8% (active)	47	97% (active)	93.2% (active)
COc1ccc(C=O)cc1C[P+](c1ccccc1)(c1ccccc1)c1ccccc1	46	97% (active)	98% (active)	38	99% (active)	97.6% (active)	51	99% (active)	98.4% (active)	13	94% (active)	98.3% (active)	54	98% (active)	97.5% (active)	39	94% (active)	97.9% (active)
c1ccc2c(Nc3ccc(Oc4ccc(Nc5c6ccccc6nc6ccccc56)cc4)cc3)c3ccccc3nc2c1	50	99% (active)	82.8% (active)	8	100% (active)	6.6%	31	99% (active)	-22.9%	6	99% (active)	6.45%	10	99% (active)	-1.8%	20	99% (active)	10.3%
CC1(C)CC[C@]2(C(=O)O)[C@H](O)C[C@]3(C)C(=CC[C@@H]4[C@@]5(C)CC[C@H](OC6OCC(O)C(O)C6OC6OCC(O)C(O)C6OC6OCC(O)C(O)C6O)C(C)(C)[C@@H]5CC[C@]43C)[C@@H]2C1 (some centres not stated)	5	7%	51.9%	12	54%	57.1%	8	33%	-13.4%	14	100% (active)	54%	14	100% (active)	48.8%	5	53%	52%
c1ccc2c(c1)nc1cc(NC3CCCCC3)c(=NC3CCCCC3)cc-1n2C1CCCCC1	8	4%	44.5%	0	5%	37.6%	-7	2%	42.8%	-1	-13%	23.3%	-3	16%	39.8%	0	-49%	16.6%
O=[N+]([O-])c1ccc(S(=O)(=O)N/N=C/C=C/c2ccccc2)cc1	6	13%	71% (active)	2	17%	37%	4	14%	87.5% (active)	-4	16%	48.3%	6	36%	48.6%	6	39%	75.5% (active)
